Pol iota inh = qHTS for Inhibitors of Polymerase Iota | DNA polymerase iota (Homo sapiens), Q9UNA4 | Pol iota fluorescent replication assay, 10 min | Potency, µM (titrated, usually from 115 µM), for the others: at the top dose activity, negative = inhibition, most hits filed as inhibitors | 390,000 tested, 1% active | AID 588590, 2011; also: potency is read from the fitted curve at half-maximal effect
Target sequence (Q9UNA4 whole entry, looked up): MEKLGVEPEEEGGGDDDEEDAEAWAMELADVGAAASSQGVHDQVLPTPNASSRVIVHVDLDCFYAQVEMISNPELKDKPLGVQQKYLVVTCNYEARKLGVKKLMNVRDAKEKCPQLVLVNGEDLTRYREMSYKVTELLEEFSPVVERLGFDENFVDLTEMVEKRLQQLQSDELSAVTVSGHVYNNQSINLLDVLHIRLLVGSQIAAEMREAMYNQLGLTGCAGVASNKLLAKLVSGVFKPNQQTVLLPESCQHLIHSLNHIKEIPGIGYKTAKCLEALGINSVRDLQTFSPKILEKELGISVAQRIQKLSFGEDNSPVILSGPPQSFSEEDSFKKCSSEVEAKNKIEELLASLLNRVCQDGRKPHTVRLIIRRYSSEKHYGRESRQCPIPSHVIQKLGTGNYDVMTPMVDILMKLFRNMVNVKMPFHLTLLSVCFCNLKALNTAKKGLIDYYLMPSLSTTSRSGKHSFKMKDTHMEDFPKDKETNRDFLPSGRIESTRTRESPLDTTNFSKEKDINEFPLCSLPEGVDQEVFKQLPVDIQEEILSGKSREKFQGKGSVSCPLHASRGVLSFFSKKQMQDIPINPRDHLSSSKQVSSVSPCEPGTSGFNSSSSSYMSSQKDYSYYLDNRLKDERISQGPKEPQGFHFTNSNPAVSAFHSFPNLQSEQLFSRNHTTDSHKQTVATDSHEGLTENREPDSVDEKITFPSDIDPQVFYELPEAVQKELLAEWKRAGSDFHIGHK
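Fluorescent replication assay read twice, at 0 min and 10 min after adding 50 nM (final) substrate. Enzyme (10 nM) and compounds were first incubated 15 min at room temperature; enzyme-free buffer wells were negative controls.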
Pol eta inh = qHTS for Inhibitors of Polymerase Eta | DNA polymerase eta (Homo sapiens), Q9Y253 | recombinant Pol eta, fluorescent DNA replication assay | Potency, µM (titrated, usually from 114 µM), for inactives: at the highest dose activity change, negative = inhibition, hits mostly inhibitors | 390,000 tested, 1.2% active | AID 588591, 2011; also: potency is read from the fitted curve at half-maximal effect; % is scaled to controls: 0 for no effect and ±100 for the full control effect
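Pol eta at 10 nM preincubated with compounds 15 min at room temperature; reaction started with fluorescent substrate (50 nM final) and read kinetically at 0 and 10 min.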
POLK inh = qHTS for Inhibitors of Polymerase Kappa. DNA polymerase kappa (Homo sapiens), Q9UBT6. purified Pol kappa, fluorescent DNA synthesis assay, 10 min. Potency, µM (top dose mostly 107 µM), inactives show at the top dose activity, negative = inhibition, usual class: inhibitors. 400,000 tested, 0.53% active; also: potency is read from the fitted curve at half-maximal effect; % is scaled to controls: 0 for no effect and ±100 for the full control effect
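Inhibition of 10 nM Pol kappa is measured by a fluorescent read-out at 0 and 10 min following addition of 50 nM substrate (final), with a 15-min room-temperature compound preincubation.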
POLB inh = qHTS Assay for Inhibitors of DNA Polymerase Beta. Pol beta primer extension/strand displacement, fluorescence kinetic. 340,000 tested, 1.3% active. P06746. AID 485314, 2010. Potency, µM (doses to about 114 µM), for inactives: at the top dose activity change, negative = inhibition, hits mostly inhibitors; also: potency is read from the fitted curve at half-maximal effect; % is scaled to controls: 0 for no effect and ±100 for the full control effect
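Kinetic readout of DNA synthesis with strand displacement by Pol beta. Compound and 10 nM enzyme sit 15 min at room temperature; 50 nM substrate starts the reaction, read immediately and at 10 min.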
WRN inhibitor = qHTS for Inhibitors of WRN Helicase | Bifunctional 3'-5' exonuclease/ATP-dependent helicase WRN (Homo sapiens), Q14191 | WRN helicase unwinding, fluorescent forked duplex, kinetic | Potency, µM (series often up to 114 µM), for inactives: at the highest dose activity change, negative = inhibition, most hits filed as inhibitors | 360,000 tested, 0.46% active | AID 651768, 2012; also: potency is read from the fitted curve at half-maximal effect; % is scaled to controls: 0 for no effect and ±100 for the full control effect; nearly all actives have a fitted effect of over 55% in size
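WRN at 20 nM final was preincubated with compound for 15 min at room temperature; reaction started with 100 nM forked duplex oligonucleotide carrying fluorophore and quencher plus 2 mM ATP (final). Unwinding followed kinetically by red fluorescence (ex 525/em 598 nm).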
PI5P4Ka inh = qHTS for Inhibitors of phosphatidylinositol 5-phosphate 4-kinase (PI5P4K); Phosphatidylinositol 5-phosphate 4-kinase type-2 alpha (Homo sapiens), P48426; PI5P4Kalpha enzyme, ADP-Glo luminescence, 60 min; stronger effect = lower value; max response, %; 330,000 tested, 1.2% active; AID 652105, 2013; active = max response of -50% or lower; inconclusive = between -30% and -50%; inactive = -30% or higher; also: value at the top dose of about 77 µM; % is scaled to controls: 0 for no effect and ±100 for the full control effect
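Reactions run in 0.038 M HEPES pH 7.4, 0.28 mM EGTA, 0.1% CHAPS and 5% DMSO, with PI5P4Kalpha, substrate, compound and 5 microM ATP final, one hour at room temperature. Readout is ADP-Glo luminescence.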
Numbers without * were called inactive; ? = inconclusive; / = not tested or not shown; [ ] = remark or other dose. Sampled rows, rich in hits. Any-hit rate of the full collection: about 2.8%. Unless noted, calls follow the shape of the dose curve; as a rule, active = well fitted curve in the direction sought with a large enough effect; inconclusive = small, poorly fitted or top-dose-only effect, or another doubt; inactive = no such curve, though single readings can be large; an effect the other way counts as inactive or inconclusive.

SMILES	Pol iota inh	Pol eta inh	POLK inh	POLB inh	WRN inhibitor	PI5P4Ka inh
Cn1cc(/C=N/NC(=O)c2cc3cc(Br)ccc3o2)c2ccccc21	-22.7%[58.9 µM]	-13.1%	-4.0%	-4.9%	-6.3%	-13.5
CCOc1cc2c(C#N)c(N(CC)CC)nc(N)c2c(N)n1	10µM*	-15.9%	-4.7%	/	-5.8%[57.1 µM]	3.2
Cc1ccc(C)c(NC(=O)c2cnn(-c3cccc(F)c3)c2C2CCN(C(=O)OC(C)(C)C)CC2)c1	-3.8%	-11.5%	-2.5%	18.3%	/	/
CN(C)C/C=C/C(=O)Nc1cccc(-c2c[nH]c3ncnc(Oc4ccc(NC(=O)CC(=O)Nc5ccc(F)cc5)cc4F)c23)c1	?	-8.0%	-5.7%	/	-2.0%	-50.3*
Cc1ccc(N2CC(C(=O)OCC(=O)Nc3ccc(Cl)cc3)CC2=O)cc1 (centres undefined)	79.4µM*	-11.0%	-6.0%	/	-13.5%	16.3
Cc1cccc(NC(=O)c2cnc3sc(N4CCCC4)nn3c2=O)c1C	2.2%	-13.1%	1.8%	1.1%	/	/
CN(C(=O)CSc1nc2ccccc2[nH]1)c1ccc(F)cc1	28.0%	-13.2%	12.9%	-9.9%	/	/
CCCn1c(-c2ccc(OC)cc2)nc2c(=O)n(C)c(=O)[nH]c21	8.4%	-20.4%	-3.0%	0.1%	0.9%	-51.0*
CC(=O)Nc1ccc(Nc2nc(-c3cc4ccccc4oc3=O)cs2)cc1	145.4%	9.2%	3.4%	-0.1%	-1.6%	?
CC1CCCCN1S(=O)(=O)c1ccc2[nH]c(=O)cc(C(=O)NCCc3ccc(Cl)cc3)c2c1 (centres undefined)	-27.3%	-6.9%	3.8%[60.1 µM]	?	/	/
COc1cc(-c2nnc(SCCOc3cc(C)cc(C)c3)o2)cc(OC)c1OC	-17.7%	-18.6%	-11.1%	50.1µM*	/	/
Brc1ccc(-c2nn3c(-c4ccco4)nnc3s2)o1	?	?	?	44.7µM*	?	/
Cc1cc(C(=O)C(C)Cl)c(C)n1Cc1ccco1 (centres undefined)	15.8µM*	70.8µM*	?	?	?	?
O=C(Nc1nnc(SCc2cc(=O)n3cc(Cl)ccc3n2)s1)c1cccc(F)c1	11.9%	-19.0%	-2.0%[60.1 µM]	-1.2%	/	/
CCC1=NN2C(=N)/C(=C\c3cccn3-c3ccc(Br)cc3)C(=O)N=C2S1	?	-5.0%	-11.0%	-13.2%	1.6%	-5.1
COc1ccc2[nH]cc(CCNC(=O)Nc3cc(C)cc(C)c3)c2c1	9.4%	-16.7%	-5.3%	9.2%	/	/
N#Cc1c(-c2ccncc2)c2c([nH]c1=S)CCCC2	-1.5%	-0.3%	-19.4%	-11.7%	-19.2%	-59.6*
COC(=O)c1c(N(S(C)(=O)=O)S(C)(=O)=O)sc2c1CCN(c1ncc(C(F)(F)F)cc1Cl)C2	31.6µM*	-12.2%	-29.7%	-22.7%	-28.2%	3.9
Cn1c(CCCNC(=O)c2ccco2)nc2ccccc21	?	?	-28.5%	/	-29.9%	-70.2*
Cc1sc(C(C2C(=O)CC(C)(C)CC2=O)C2C(=O)CC(C)(C)CC2=O)cc1[N+](=O)[O-]	15.8µM*	-2.3%	-7.4%	-20.2%	-8.6%[11.6 µM]	?
COc1ccc(C)cc1NC(=O)N(Cc1ccc(C)o1)C1CCN(C(C)=O)CC1	-6.7%	-12.1%	-4.2%	0.5%	/	/
Cc1cc(C(=O)CSc2nnnn2C)c(C)n1Cc1ccco1	79.4µM*	6.9%	-7.2%	?	-8.6%	-19.8
O=C(N/N=C/c1cccnc1)c1ccccc1OCc1ccc(Cl)cc1	/	/	/	2.5%	/	/
Cc1cc(C)cc(NC(=O)c2oc3ccc4c(c3c2C)C(=O)CC(C)(C)O4)c1	17.0%	-14.8%	-0.3%	-7.6%	/	/
CC1CCN(S(=O)(=O)c2ccc(NC(=O)c3ccccc3F)cc2)CC1	53.7%	-12.4%	-7.7%	6.1%	?	-7.3
SMILES	Pol iota inh	Pol eta inh	POLK inh	POLB inh	WRN inhibitor	PI5P4Ka inh
O=C(O)c1ccccc1N/N=C\c1ccnc2ccccc12	-22.3%	?	-4.6%	?	-33.2%	-68.2*
COc1ccc(NC(=O)CSc2nc(-c3ccco3)cc(C(F)(F)F)n2)cc1Cl	4.7%	2.4%	-17.2%	28.6%	/	/
N#Cc1c(-c2ccccc2)nc(SCc2ccc(Cl)cc2)[nH]c1=O	?	79.4µM*	-1.6%	?	-24.8%	4.0
Cc1ccc(C2=NOC(=O)/C2=C\c2ccccc2)cc1	?	-18.3%	-21.0%	/	-5.0%	-19.4
CN1CCc2[nH]c3ccc(C(=O)NN)cc3c2C1	?	-16.4%	?	39.8µM*	-8.6%[57.1 µM]	/
O=C(O)CSC1=NS(=O)(=O)c2ccccc21	89.1µM*	/	?	/	/	/
Cc1ccc2ncnc(NCc3ccco3)c2c1	?	/	-17.9%	/	/	/
CCN(CC)c1ccc(/C=C/c2ccncc2)cc1	79.4µM*	/	-30.4%	/	/	/
Cc1ccc(C)c(N2CCN(C(=O)c3cn(CC(C)C)c(=O)c4c3c3ccccc3n4C)CC2)c1	-6.7%	-27.9%	-0.9%	2.3%	/	/
N#CC1=C(N)Oc2n[nH]c(-c3cccs3)c2C1C1C=CCCC1 (centres undefined)	2.8%	2.8%	-14.2%	-7.8%	-1.4%	-52.1*
O=C1CSC(=S)N1N1C(=O)c2cccc([N+](=O)[O-])c2C1=O	/	/	/	3.16µM*	/	/
C=CCNC(=O)c1ccc(C2SCC(=O)N2Cc2ccco2)cc1 (centres undefined)	44.7µM*	?	?	?	-39.5%	-20.0
CCOc1ccccc1CNC(=O)CCCn1nc(C)c2sc3ccccc3c2c1=O	31.5%	-11.9%	-1.2%	-8.9%	/	/
Oc1ccc(Cl)cc1N=Nc1ccccc1	26.3%	-16.4%	-2.5%	113.9%	-1.4%	16.3
O=C(N/N=C1\C(=O)c2cccc3cccc1c23)c1ccc(O)cc1	182.7%	?	-8.9%	5.62µM*	-19.7%	-21.9
Cc1cc(C(=O)Nc2cccc3c2O[C@@H](CN(C)S(=O)(=O)c2ccccc2)[C@H](C)CN([C@@H](C)CO)C3=O)n(C)n1	49.2%	-17.4%	3.7%	/	5.8%	-1.1
Cc1ccccc1N=Cc1cccc(O)c1O	?	?	10µM*	3.55µM*	11.2µM*	?

Screening results as filed in PubChem BioAssay.
